# Assay results as given in paper PMC10668032, “Altered binding affinity of SIX1-Q177R correlates with enhanced WNT5A and WNT pathway effector expression in Wilms tumor”.
# Over roughly 33,000 sequences, “e-score” has its median near -0.053; the highest 2% begin near 0.38. For the sample, the highest values were picked, then their nearest neighbours and some sequences at random.
# Target: T1, SIX1 homeodomain (reference allele) (human, UniProt Q15475 108-198)
# T1 sequence: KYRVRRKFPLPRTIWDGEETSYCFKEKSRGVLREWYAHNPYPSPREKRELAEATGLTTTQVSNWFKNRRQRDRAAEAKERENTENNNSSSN
# Assay: universal protein binding microarray; Universal all-10-mer PBM (8x60K, AMADID 030236), 300 nM GST-tagged protein, Alexa Fluor 488 anti-GST; buffer, salt, pH and temperature not stated (as in Berger); high values mean tight binding
# Conditions: protein: ivt; tags: N-terminal GST; dsDNA, one strand shown
# Summary of the method: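 Binding was expressed as 8-mer E-scores calculated with the Universal PBM Analysis Suite. The GST-tagged homeodomains, made by in vitro transcription/translation, were applied in duplicate at 300 nM final concentration to universal 'all 10-mer' protein binding microarrays (8×60K format).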
row,Sequence,binding signal [E-score]
1,ATATGATC,0.378 ± 0.0179
2,CTTAGATA,0.19 ± 0.0471
3,ATCGTTGG,0.205 ± 0.01
4,ATCATTAG,0.281 ± 0.0368
5,ATCGGACC,0.229 ± 0.0739
6,CCCGGGTC,0.288 ± 0.0806
7,AGATCGCC,0.288 ± 0.0356
8,AATATGTG,0.197 ± 0.0339
9,ATGCCAGG,0.161 ± 0.00747
10,CGGGATAC,0.408 ± 0.0263
11,AAAGGGAT,0.253 ± 0.0943
12,CCGGAATA,0.162 ± 0.00262
13,AACGATCC,0.333 ± 0.0104
14,GATTACGC,0.225 ± 0.0112
15,GATCGGGC,0.296 ± 0.015
16,CATATAGA,0.183 ± 0.00672
17,GCGTATTA,0.161 ± 0.0688
18,GATATCTA,0.392 ± 0.0618
19,ATCTTCTA,0.227 ± 0.0812
20,TACGCGCA,0.174 ± 0.0401
21,CTATCATA,0.341 ± 0.0419
22,CACGATAC,0.438 ± 0.0144
23,GCTGATAC,0.459 ± 0.00926
24,CATATCGG,0.401 ± 0.0215
25,CTCGATCC,0.325 ± 0.0557

row,Sequence,binding signal [E-score]
1,GATATCGC,0.468 ± 0.0155
2,ATCCAGGG,0.236 ± 0.0104
3,ATCTCCTG,0.298 ± 0.00608
4,TACTACTA,0.195 ± 0.0204
5,ACGACACG,0.156 ± 0.0251
6,ACCCGGAG,0.194 ± 0.0529
7,TGATACCA,0.4811 ± 0.00363
8,GATTATTA,0.209 ± 0.0336
9,ATACTATC,0.401 ± 0.0105
10,ACTATCAC,0.279 ± 0.062
11,CCTATCGC,0.29 ± 0.0221
12,CAGTAGTA,0.154 ± 0.00593
13,ATCGCTCG,0.199 ± 0.0182
14,AATAGTAT,0.251 ± 0.0966
15,GAGATCCA,0.332 ± 0.0213
16,AAGGTGTC,0.373 ± 0.0231
17,GAAATATC,0.262 ± 0.0623
18,TACACCTA,0.304 ± 0.0311
19,AGGTATAT,0.357 ± 0.03
20,CTATGGTA,0.305 ± 0.0461
21,GATCTTGA,0.269 ± 0.0237
22,GGGATAAA,0.212 ± 0.0282
23,GAACACCC,0.205 ± 0.0407
24,AAGATCCT,0.326 ± 0.0346
25,ATCCCCGG,0.307 ± 0.0247

row,Sequence,binding signal [E-score]
1,CGTGTCAG,0.202 ± 0.0504
2,GATGAGCC,0.249 ± 0.0159
3,GGTATAAC,0.301 ± 0.0179
4,CTCAATAC,0.259 ± 0.0252
5,GGATGACC,0.205 ± 0.0281
6,ATCGGGTA,0.337 ± 0.0486
7,ATCATGTC,0.295 ± 0.0201
8,TATCATCA,0.412 ± 0.0218
9,ACTGATAT,0.442 ± 0.0273
10,CCCGACAC,0.19 ± 0.0993
11,AGAGTGAG,0.172 ± 0.0561
12,CTATAATC,0.157 ± 0.0879
13,AGTATTGG,0.204 ± 0.0532
14,GATGTATA,0.306 ± 0.0136
15,CTATATAG,0.182 ± 0.0165
16,GATAGCAC,0.236 ± 0.0609
17,GTGTCCAA,0.221 ± 0.057
18,GCGGATGA,0.171 ± 0.0144
19,GCGGATCC,0.348 ± 0.0564
20,ACACCTCC,0.347 ± 0.0177
21,ATACCACG,0.291 ± 0.0123
22,AAGCGATA,0.376 ± 0.0611
23,GGGGCGGA,0.159 ± 0.113
24,GAATACTC,0.155 ± 0.0382
25,GTGTATTA,0.271 ± 0.032

row,Sequence,binding signal [E-score]
1,CTACGATC,0.233 ± 0.0113
2,ATGTAATA,0.208 ± 0.032
3,CCCCGTAG,0.176 ± 0.139
4,GGTATCAA,0.486 ± 0.00747
5,TACCAGTA,0.201 ± 0.0209
6,ATGGATCA,0.383 ± 0.00801
7,TATCAATA,0.407 ± 0.0444
8,GCCAGATA,0.213 ± 0.0509
9,GCAGATCC,0.272 ± 0.0482
10,CCGTATCA,0.486 ± 0.00556
11,AGGTGTCA,0.45238 ± 0.000134
12,CTATGATA,0.394 ± 0.0185
13,ACCCGTAG,0.156 ± 0.0429
14,CCTATCAG,0.326 ± 0.00869
15,GCGATACA,0.3759 ± 0.00354
16,ATAGCCAT,0.218 ± 0.0172
17,TATCTTCA,0.251 ± 0.0591
18,GATAGTAA,0.221 ± 0.00274
19,GCGTATCA,0.481 ± 0.00534
20,AGATCTGC,0.204 ± 0.0418
21,GGGTATAC,0.416 ± 0.0059
22,ATACGGGA,0.367 ± 0.0155
23,GCGGATTA,0.318 ± 0.0316
24,TATCTACA,0.167 ± 0.0212
25,GTATACAC,0.371 ± 0.00578

row,Sequence,binding signal [E-score]
1,AGGGTGTA,0.313 ± 0.048
2,ATCATATA,0.271 ± 0.0327
3,GCCTAATA,0.167 ± 0.0373
4,CGGATGTA,0.151 ± 0.0426
5,AGATGTAT,0.338 ± 0.00993
6,ATAGGCAG,0.184 ± 0.025
7,ACACCGGT,0.39 ± 0.0245
8,CTATGAGA,0.177 ± 0.0191
9,CTATCAAA,0.258 ± 0.141
10,ACCGATAC,0.453 ± 0.017
11,AATATCGG,0.312 ± 0.0183
12,CACCCCTC,0.251 ± 0.0895
13,ATATGACG,0.227 ± 0.0466
14,ATCAACAG,0.209 ± 0.0732
15,GGGATATA,0.433 ± 0.0145
16,CATATCGA,0.417 ± 0.00575
17,ATCGGTGG,0.189 ± 0.0514
18,ATAGGCGG,0.1969 ± 0.00138
19,GATCCAAA,0.207 ± 0.0442
20,GTATCCAA,0.421 ± 0.0174
21,GGAGATTA,0.197 ± 0.0921
22,AGTATATA,0.306 ± 0.0599
23,GGGAAACC,0.162 ± 0.106
24,GGATCACC,0.438 ± 0.0243
25,AATACATA,0.242 ± 0.0372

row,Sequence,binding signal [E-score]
1,CTGAGATA,0.248 ± 0.0841
2,CTGATCAG,0.313 ± 0.0448
3,ATCGCCCC,0.253 ± 0.0184
4,TATAGGGA,0.206 ± 0.00286
5,TAGATCTA,0.175 ± 0.0374
6,AACCTATA,0.205 ± 0.0654
7,GTATAAAC,0.185 ± 0.0191
8,CAATCCAC,0.168 ± 0.0919
9,AGATCCTC,0.329 ± 0.0109
10,ATCGATAC,0.446 ± 0.0107
11,ATATGACC,0.189 ± 0.0241
12,ATGCATCA,0.198 ± 0.0685
13,ATCCTTCG,0.228 ± 0.0545
14,ATTATCAA,0.165 ± 0.0524
15,ATCCCGGG,0.345 ± 0.0141
16,ATCCCAGC,0.221 ± 0.0257
17,ATATCTTA,0.345 ± 0.0615
18,ACACCCCC,0.3856 ± 0.00209
19,CTGATCCA,0.357 ± 0.0346
20,AAAGTATC,0.413 ± 0.0634
21,ATATCACG,0.456 ± 0.0263
22,ATCATCGG,0.365 ± 0.0324
23,GAGATAGA,0.183 ± 0.00408
24,CCCCTATA,0.198 ± 0.0352
25,AACGATAC,0.435 ± 0.0105

row,Sequence,binding signal [E-score]
1,GGCGGGGA,0.174 ± 0.14
2,AGACCGGA,0.157 ± 0.0691
3,ACTGCTAT,0.177 ± 0.0391
4,ATCCCGAG,0.257 ± 0.025
5,GATATCAC,0.476 ± 0.018
6,AGGGTATG,0.28 ± 0.0175
7,CTACTATC,0.273 ± 0.0271
8,CCTCCGGA,0.203 ± 0.0104
9,GATCCGGC,0.3929 ± 0.00159
10,GGTGTCCA,0.314 ± 0.0555
11,ATCACCGA,0.251 ± 0.0115
12,GATAGGAC,0.22 ± 0.0517
13,ATGAAACC,0.242 ± 0.0415
14,GTGTCAAC,0.287 ± 0.0231
15,AATATCCC,0.378 ± 0.0135
16,ACGCTATC,0.296 ± 0.0306
17,CGTATCCC,0.389 ± 0.00815
18,AATCCATA,0.214 ± 0.0274
19,GGTCGATA,0.271 ± 0.00805
20,CGGATAAG,0.187 ± 0.0213
21,ATCCACGA,0.154 ± 0.0369
22,AGGATTAA,0.243 ± 0.0865
23,AGTATCAA,0.444 ± 0.0435
